Source: PubChem (National Center for Advancing Translational Sciences (NCATS))
Most compounds without a hit are left out; they make up all but 19% or so of the library.
RORg inh – qHTS for inhibitors of ROR gamma transcriptional activity; Nuclear receptor ROR-gamma (Mus musculus), P51450; Drosophila S2 Gal4-RORgamma UAS-luciferase reporter, 20 h; Potency, µM (doses to about 53.6 µM), actives largely listed as inhibitors; 5.4% of 310,000 active; AID 2551, 2010; note: nearly all actives have a fitted effect of over 60% in size
Target sequence (P51450 whole entry, looked up, the tested form may be a part): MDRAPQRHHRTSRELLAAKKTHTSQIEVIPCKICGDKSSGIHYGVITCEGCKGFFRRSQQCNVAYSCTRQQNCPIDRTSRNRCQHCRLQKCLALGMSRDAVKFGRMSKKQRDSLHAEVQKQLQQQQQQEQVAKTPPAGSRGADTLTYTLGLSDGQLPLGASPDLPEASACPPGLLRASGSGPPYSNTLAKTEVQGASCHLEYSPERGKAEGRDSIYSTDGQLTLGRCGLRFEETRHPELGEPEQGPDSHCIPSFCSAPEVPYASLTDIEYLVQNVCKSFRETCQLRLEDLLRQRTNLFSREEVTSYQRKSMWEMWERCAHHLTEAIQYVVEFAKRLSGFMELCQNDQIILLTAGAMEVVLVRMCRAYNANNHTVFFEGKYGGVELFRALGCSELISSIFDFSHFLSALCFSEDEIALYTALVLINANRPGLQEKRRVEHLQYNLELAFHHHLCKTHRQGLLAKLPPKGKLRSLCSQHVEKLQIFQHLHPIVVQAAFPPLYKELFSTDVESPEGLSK
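Schneider cells (Drosophila), stable Gal4 DBD–ROR gamma + UAS-luc; 1 hr cmpd preincubation; Cu2+ induction 700 uM final; 20 hr ambient; luminescence.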
DT40 TDP1 no CPT – qHTS for Inhibitors of human tyrosyl-DNA phosphodiesterase 1 (TDP1): qHTS in cells in absence of CPT | DT40 Tdp1-/- hTDP1 cells, no CPT, ATP luminescence, 48 h | Potency, µM (highest dose often 46.2 µM), actives largely listed as inhibitors | 15% of 420,000 active | AID 686978, 2013; note: nearly all actives have a fitted effect of over 55% in size
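Readout: luminescence from CellTiter-Glo after 30 min in the dark at RT. Cells: DT40 Tdp1-/- with stable hTDP1, 400/well. Exposure: compounds alone, ≥48 hr, 37 °C.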
TDP1 cell CPT – qHTS for Inhibitors of human tyrosyl-DNA phosphodiesterase 1 (TDP1): qHTS in cells in presence of CPT. chicken DT40 Tdp1-/-;hTDP1 cells + 20 nM CPT, ATP luminescence, 48 h. 12% of 420,000 active. Potency, µM (titrated, usually from 46.2 µM), usual class: inhibitors; note: nearly all actives have a fitted effect of over 55% in size
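Cell growth measured by CellTiter-Glo luminescence after a minimum 48 h, 37 C compound exposure with 20 nM CPT in Tdp1-knockout DT40 cells stably expressing hTDP1, seeded 400/well; qHTS titration format.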
VP16 counter – VP16 counterscreen qHTS for inhibitors of ROR gamma transcriptional activity | Drosophila S2 Gal4-VP16 UAS-luciferase, luminescence, 20 h | Potency, µM (top dose mostly 53.6 µM), actives largely listed as inhibitors | 3.5% of 310,000 active | AID 2546, 2010;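 note: Gal4-VP16 expression switched on by copper sulfate through the metallothionein promoter; nearly all actives have a fitted effect of over 50% in size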
TDP1 inh – qHTS Assay for Inhibitors of Tyrosyl-DNA Phosphodiesterase (TDP1); AID 485290, 2010; 0.28% of 350,000 active; Tyrosyl-DNA phosphodiesterase 1 (Homo sapiens), Q9NUW8; recombinant TDP1, AlphaScreen DNA substrate cleavage; Potency, µM (highest dose often 130 µM), hits mostly inhibitors; note: nearly all actives have a fitted effect of over 40% in size
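E. coli-derived human Tdp1, 1 nM final. Cpd preinc 15 min RT; substrate 15 nM final, 5 min RT; AS bead mix 10 ug/ml final, 10 min RT. Signal loss = tyrosine-FITC cleavage. No-enzyme wells = max signal.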
Hits are given with their value; i = inactive; ? = inconclusive; nt = no result shown; [ ] = another dose, or the depositor's remark. Calls come from the whole dose curve; as a rule, active = well fitted curve in the direction sought with a large enough effect; inconclusive = small, poorly fitted or top-dose-only effect, or another doubt; inactive = no such curve, though single readings can be large; an effect the other way counts as inactive or inconclusive.

SMILES | RORg inh | DT40 TDP1 no CPT | TDP1 cell CPT | VP16 counter | TDP1 inh
O=C(CSc1nnc(-c2ccccn2)n1Cc1ccco1)c1ccc(-c2ccccc2)cc1 | ? | ? | 29µM | i | i
Cc1cc(C)nc(SCC(=O)Nc2ccnc3ccccc23)n1 | 2.2µM | 0.65µM | 1.6µM | 0.89µM | i
CC(C)(C)OC(=O)N1CCC(c2c(C(=O)N3CCCCC3)cnn2-c2cccc(F)c2)CC1 | nt | i | i | nt | i
COc1ccccc1NC(=S)NCc1ccc(Cl)cc1 | 11µM | ? | i | 8.9µM | nt
CC(=O)c1ccc(N2CCN(C(=O)C(=O)c3cn(CC(=O)N4CCCCCC4)c4ccccc34)CC2)cc1 | i | 13µM | 23µM | ? | i
COc1ccc(CCNC(=O)c2ccc(Cl)c(S(=O)(=O)N(C)c3ccccc3)c2)cc1 | ? | 16µM | 21µM | i | i
COc1cc(-c2nnc(-c3ccc(S(=O)(=O)c4ccccc4)cc3)o2)cc(OC)c1OC | i | 12µM | 12µM | i | i
COc1cc2nc(N(CCCN(C)C)C(=O)c3ccc(S(=O)(=O)N(C)C4CCCCC4)cc3)sc2cc1OC | nt | 16µM | ? | nt | nt
COc1ccc(/C=N/NC(=O)c2ccc3nc[nH]c3c2)c(OC)c1 | i | ? | 4.6µM | i | i
O=C(CCN1CCN(Cc2ccccc2)CC1)NNC(=O)c1ccc(Cl)c(Cl)c1 | nt | ? | i | nt | nt
COc1cc(C(=O)Nc2ccccc2NC(=O)c2cc(OC)c(OC)c(OC)c2)cc(OC)c1OC | i | i | i | i | nt
CCCCCCn1c(CN2CCC(C)CC2)nc2c1c(=O)n(C)c(=O)n2C | i | 16µM | ? | i | i
CCNc1ncc2nc(-c3ccc(Cl)cc3)c(=O)n(-c3ccc(OC)cc3)c2n1 | ? | 13µM | ? | i | nt
COc1ccc(C(=O)Nc2cc(C(F)(F)F)ccc2N2CCN(c3ccccc3)CC2)cc1OC | nt | nt | nt | nt | i
COc1ccc(NS(=O)(=O)c2ccc3c(c2)NC(=O)CC(=O)N3)cc1OC | i | i | i | i | i
Cc1ccc2nc(C3CCCCC3)c(Cc3ccsc3)n2c1 | nt | 9.2µM | 13µM | nt | nt
Cc1cc(C)cc(N2C(=O)CCSC23C(=O)N(Cc2ccccc2)c2ccccc23)c1 (stereo not drawn) | nt | 5.8µM | 5.8µM | nt | i
COc1ccc(-c2nc(-c3cccc(C)c3)nc(N3CCN(C)CC3)c2C#N)cc1 | i | 16µM | 15µM | i | i
O=C(Cn1nc(-c2cccs2)ccc1=O)Nc1ccc(Br)cc1 | i | i | i | i | nt
O=C(N/N=C/c1ccc(-c2ccc(Cl)c(C(=O)O)c2)o1)c1cc2c(ccc3ccccc32)o1 | i | i | i | i | i
CC(C)(C)NC(=O)CCCSc1nc2ccccc2s1 | ? | ? | ? | ? | i
C/C=C/C=C/C(=O)N1CC2(CC(c3cccc(NC(=O)/C=C/C)c3)=NO2)C[C@@H]1C(N)=O (stereo partly drawn) | i | i | i | i | i
COc1ccc(NC(=O)CC2C(=O)N(c3ccc(C)cc3)C(=O)N2Cc2ccc(C)cc2)cc1 (stereo not drawn) | nt | ? | i | nt | i
Cc1ccc(-n2c(Cl)c(Cl)nc(Cl)c2=O)cc1 | 2.8µM | 0.92µM | 0.29µM | 5µM | i
Cc1cc(C)cc(OCC(=O)N(C)CC(=O)Nc2ccc(Cl)c(C(F)(F)F)c2)c1 | nt | ? | ? | nt | i
SMILES | RORg inh | DT40 TDP1 no CPT | TDP1 cell CPT | VP16 counter | TDP1 inh
O=C(OCc1ccccc1)C1CCCN1C(=O)c1cccs1 (stereo not drawn) | i | i | i | i | i
CN(C)c1ccc(/C=C/c2ccnc3ccc(I)cc23)cc1 | nt | 4µM | 3.2µM | nt | nt
CC1CCN(C(=O)Cn2nnc(-c3ccc(C(C)C)cc3)n2)CC1 | ? | ? | 16.4µM | ? | nt
Cc1ccc(NC(=O)c2c3c(nc4ccccc24)CCC3)cc1S(=O)(=O)N(C)C | i | ? | 16µM | i | i
CC(=O)Nc1ccc(S(=O)(=O)Oc2ccccc2N2C(=O)C3C4CCC(C4)C3C2=O)cc1 (stereo not drawn) | i | i | i | i | i
COc1cc(NC(=S)N2CCN(c3ccccn3)CC2)cc(OC)c1 | 11.2µM | i | i | ? | i
Cc1nc2c(c(=O)c3ccccc3n2C)c(=O)n1C1CCCCCC1 | i | i | i | i | nt
CCCN(CCC)c1ccc(/C=C/c2ccnc3ccccc23)cc1 | nt | 5µM | 7.1µM | nt | nt
CC(=O)O[C@@H]1C[C@H]2C(C)=C[C@H]3OC(=O)[C@@H](C)[C@H]3C[C@H]2[C@]1(C)O | i | i | i | i | i
CCCC(=O)OCC(=O)NCc1ccc(Cl)cc1 | i | i | i | i | i
CCN(C(=O)COC(=O)CNC(=O)c1sc2ccccc2c1Cl)C1CCCCC1 | nt | i | i | nt | nt
CCc1nc2c(OCc3cccc(Cl)c3)cccn2c1N(C)C(=O)CC(C)C | nt | 20.6µM | ? | nt | nt
Cc1ccc(C(=O)N2CCN(CCNC(=O)C(=O)NCc3ccc(Cl)cc3)CC2)cc1 | i | ? | 16µM | i | i
CCc1nn(CC(=O)N2CCCCCC2)c(=O)c2cc3ccccc3n12 | i | ? | ? | i | i
COc1ccc(-c2cc(C(F)(F)F)nc(NCCc3ccccc3)n2)cc1 | nt | 25.9µM | 23.1µM | nt | i
CN(C)c1ccc(CC(=O)N2CCCC(c3cc(C(=O)Nc4ccc(F)c(Cl)c4)no3)C2)cc1 (stereo not drawn) | nt | 23.1µM | 16.4µM | nt | nt
Cn1c(=O)n(C)c2cc(NS(=O)(=O)c3ccc(Cl)cc3)c(NCc3ccccc3)cc21 | nt | 13µM | 10µM | nt | i
CCOC(=O)Cc1csc(SCC(=O)Nc2cc(C)ccc2OC)n1 | i | ? | i | i | i
CN(C(=O)c1cc([N+](=O)[O-])ccc1N1CCCC1)C1CCCCC1 | i | i | i | i | i
Cc1ccc(CCNC(=O)c2cc3c(s2)-c2ccccc2OC3)cc1 | nt | ? | ? | nt | 40µM
Brc1ccc(-c2csc(N3CCCCCC3)n2)cc1 | 11µM | i | i | ? | i
CCOc1ccc(NC(=O)CCC(=O)N/N=C/c2ccc3c(c2)OCO3)cc1 | i | i | i | i[10 µM] | i
O=C(Nc1cccc(-c2nc3ccccc3o2)c1)c1cccnc1 | i | 20.6µM | ? | i | i
COC(=O)CCS(=O)(=O)c1ccc(Cl)cc1 | i | i | i | i | i
CCOc1ncccc1C(=O)OCC(=O)Nc1nnc(-c2ccccc2)o1 | nt | 23.1µM | ? | nt | i
O=C(N/N=C/c1c(O)n(-c2ccccc2Cl)c(=O)c2ccccc12)C1COc2ccccc2O1 (stereo not drawn) | 4µM | ? | ? | 2.8µM | i
CCCOCCOC(=O)C1=C(C)NC(=O)NC1c1cc(Cl)c(O)c(OC)c1 (stereo not drawn) | i | i | i | i | i
CCOC(=O)c1cc(-c2ccccc2)sc1NC(=O)COC(=O)c1ccc(Cl)c(S(N)(=O)=O)c1 | i | ? | i | i | i
CCc1ccc(NC(=O)C2CCN(S(=O)(=O)c3c(C)noc3/C=C/c3ccco3)CC2)cc1 | nt | i | ? | nt | i
